Experimental data taken from PubChem BioAssay AID504374 (National Center for Advancing Translational Sciences (NCATS), 2011).
About 100 (6.7%) of roughly 1,500 compounds were called active. Roughly 7% stayed inconclusive and do not appear here. The sample holds actives, similar compounds and a random draw of the others, so the mix is not that of the screen. A number with no mark means an inactive call. The call rests on the fitted dose curve; in most records, active means well fitted inhibition curve with a large enough effect; inconclusive means small, poorly fitted or top-dose-only effect, or effect the other way; inactive means flat fitted curve, though single readings scatter.

target: Runt-related transcription factor 1 (Homo sapiens) + Core-binding factor subunit beta (Homo sapiens) (UniProt Q01196+Q13951); assay: qHTS Assay for Compounds Blocking the Interaction Between CBF-beta and RUNX1 for the Treatment of Acute Myeloid Leukemia: Hit Validation; details: AlphaScreen CBFb-His/RUNX1-biotin binding; series mostly up to 59.8 µM; activity, negative = inhibition: at the top concentration; further: nearly all actives have a fitted effect of over 60% in size
Procedure, shortened: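 AlphaScreen proximity assay: His-tagged CBF-beta and biotinylated RUNX1 (30 nM each) preincubated 20 min, then compound 15 min, then nickel and streptavidin beads 90 min, all at room temperature; signal read at […]em 440 nm.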
On the % scale 0 is the no-effect control and ±100 the full control effect; potency means the concentration at half of the fitted maximal effect.

Sequence of Runt-related transcription factor 1 (Homo sapiens) + Core-binding factor subunit beta (Homo sapiens) (Q01196 whole entry, looked up): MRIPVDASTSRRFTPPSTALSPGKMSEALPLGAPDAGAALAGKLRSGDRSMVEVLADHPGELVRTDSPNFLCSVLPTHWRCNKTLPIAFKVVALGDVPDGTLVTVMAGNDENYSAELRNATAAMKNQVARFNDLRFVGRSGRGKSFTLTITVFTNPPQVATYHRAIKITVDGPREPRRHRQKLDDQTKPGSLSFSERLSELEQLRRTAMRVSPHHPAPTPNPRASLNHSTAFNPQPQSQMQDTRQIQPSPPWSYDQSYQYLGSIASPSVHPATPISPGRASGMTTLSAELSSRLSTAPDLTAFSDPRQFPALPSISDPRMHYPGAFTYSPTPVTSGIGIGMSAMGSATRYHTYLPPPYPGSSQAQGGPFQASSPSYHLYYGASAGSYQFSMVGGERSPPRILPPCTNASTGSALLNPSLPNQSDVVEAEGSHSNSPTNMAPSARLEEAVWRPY
Sequence of Runt-related transcription factor 1 (Homo sapiens) + Core-binding factor subunit beta (Homo sapiens) (Q13951 whole entry, looked up): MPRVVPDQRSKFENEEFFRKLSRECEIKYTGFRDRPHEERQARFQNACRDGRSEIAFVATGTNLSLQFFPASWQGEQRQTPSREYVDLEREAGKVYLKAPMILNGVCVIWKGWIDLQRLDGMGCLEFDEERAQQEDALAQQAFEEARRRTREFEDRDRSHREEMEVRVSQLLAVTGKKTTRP

First: CCNC(=S)N1N=C2c3ccccc3CCC2C1c1ccc(F)cc1 (stereo unspecified)
Second: Cc1ccccc1-c1noc(-c2ccccc2C(=O)NCC2CCCO2)n1 (stereo unspecified)
The “activity, negative = inhibition” value of the first is higher: 7.45% for the first, -6.51% for the second.

Compared with `Nc1cccnc1Oc1ccccc1F`, `COc1ccccc1CC(=O)Nc1cccc(C(=O)Nc2nccs2)c1` is lower in “activity, negative = inhibition” value: -2.77% for the first, -6.81% for the second.

First: Cn1c(-c2ccc3ccccc3n2)[n+](C)c2ccccc21
Second: CCOc1ccc(Nc2c3ccccc3nc3ccccc23)cc1
The “activity, negative = inhibition” value of the first is lower: -16.8% for the first, -13% for the second.

Going from `Cc1cc(NC(=O)CN2CCCCC2)n(-c2ccccc2)n1` to `Cc1oc(S(=O)(=O)N2CCCCC2)cc1NC(=O)Nc1ccc(F)cc1`, the “activity, negative = inhibition” value falls from 2.06% to -4.08%.

Going from `NNC(=O)c1ccc(COCC(F)(F)C(F)F)cc1` to `NNC(=O)c1ccc(Cn2cccn2)o1`, the “activity, negative = inhibition” value falls from -1.86% to -3.9%.

Going from `CC(C)(C)S(=O)(=O)/C(C#N)=C/Nc1ccccn1` to `COC(=O)CNC(=O)CSc1ccccn1`, the “activity, negative = inhibition” value rises from -2.32% to 6.43%.

Going from `O=C(O)c1nccnc1C(=O)Nc1ccc(S(=O)(=O)N2CCOCC2)cc1` to `Cc1ccc(NC(=O)CSc2n[nH]c(N)n2)cc1S(=O)(=O)N1CCOCC1`, the “activity, negative = inhibition” value rises from -6.89% to -1.46%.

Going from `CSc1nc2cc(S(=O)(=O)N3CCCCC3)ccc2s1` to `Cc1onc(-c2c(F)cccc2Cl)c1C(=O)N1CCSCC1`, the “activity, negative = inhibition” value falls from -1.3% to -1.82%.

Compared with `COC(=O)CC1=C(C(=O)OC)[C@@H](c2ccccc2[N+](=O)[O-])C(C#N)=C(N)O1`, `CC1(C)CC(=O)C2=C(C1)OC(N)=C(C#N)[C@@H]2c1ccccc1[N+](=O)[O-]` is lower in “activity, negative = inhibition” value: 3.04% for the first, -5.53% for the second.

First: CCOc1ccc(N2C(=O)CC(NNc3nc4ccccc4s3)C2=O)cc1 (stereo unspecified)
Second: COc1ccc(-c2nnsc2N2C(=O)c3ccccc3C2=O)cc1
The “activity, negative = inhibition” value of the first is higher: 5.71% for the first, -3.86% for the second.

Compared with `Cc1nnn(C23C[C@@H]4C[C@@H](CC(C(=O)N5CCN(c6ccccc6)CC5)(C4)C2)C3)n1`, `Cc1ccc(C)c(N2CCN(c3ccncc3N)CC2)c1` is lower in “activity, negative = inhibition” value: -5.35% for the first, -11.1% for the second.

Compared with `COC(=O)[C@H](CCSC)NC(=O)Nc1cc(OC)cc(OC)c1`, `COC(=O)[C@H](C)NC(=O)NCc1ccccc1` is higher in “activity, negative = inhibition” value: -12.2% for the first, -3.2% for the second.

Going from `COc1ccc(C(=O)NC(=S)Nc2ccc(CN3CCOCC3)cc2)cc1` to `COc1ccc(NC(=O)CCC(=O)N/N=C/c2ccncc2)cc1`, the “activity, negative = inhibition” value rises from -11.1% to 4.92%.

Compared with `Cn1c(=O)c([N+](=O)[O-])c(NCC2CCCO2)c2ccccc21` (stereo unspecified), `Nc1nc(Nc2ccccc2)nc(NCCO)c1[N+](=O)[O-]` is lower in “activity, negative = inhibition” value: -0.834% for the first, -6.03% for the second.

First: Cc1cccc(C(=O)N/C(=C\c2ccc(C)o2)C(=O)O)c1
Second: O=C(O)/C=C/C(=O)Nc1ccc(Cl)cc1C(=O)c1ccccc1
The “activity, negative = inhibition” value of the first is lower: -12.8% for the first, -3.57% for the second.

First: CC(C)(C)OC(=O)N1Cc2cc3ccccc3nc2C1CO (stereo unspecified)
Second: COc1ccc(/C=N/NC(=O)Cn2ccnc2C)cc1OC
The “activity, negative = inhibition” value of the first is higher: -2.12% for the first, -9.74% for the second.

Going from `CCOc1ccc(NC(=O)Nc2cc(C(C)C)c(O)cc2C)cc1` to `CC(C)(C)c1ccc(NC(=O)c2ccsc2)cc1`, the “activity, negative = inhibition” value rises from -2.87% to 6.68%.

Compared with `CC1CN(S(=O)(=O)c2cccc(C(F)(F)F)c2)CC(C)O1` (stereo unspecified), `FC(F)(F)c1cccc(-n2c(Cn3nnc4ccccc43)n[nH]c2=S)c1` is higher in “activity, negative = inhibition” value: -0.629% for the first, 7.14% for the second.

Compared with `CC(C)CC1C2C(=O)N(c3ccccc3)C(=O)C2ON1c1ccccc1` (stereo unspecified), `O=C(/C=C/c1ccccc1)c1c[nH]c2ccccc12` is lower in “activity, negative = inhibition” value: 0.251% for the first, -1.47% for the second.

Going from `c1ccc2sc(SCSc3nc4ccccc4s3)nc2c1` to `O=S(=O)(Nc1nc(SCc2ccc(Cl)cc2)n[nH]1)c1ccccc1`, the “activity, negative = inhibition” value falls from -3.42% to -15.9%.

Going from `COc1ccc(/C=N/NC(=O)c2cnccn2)c(OC)c1OC` to `COC(=O)C(=Cc1ccccc1[N+](=O)[O-])C(=O)OC`, the “activity, negative = inhibition” value rises from -4.33% to -2.17%.

First: CSc1ccc(C(=O)NCC(=O)O)cc1[N+](=O)[O-]
Second: CCOC(=O)Cc1csc(NC(=O)Cc2ccc(Br)cc2)n1
The “activity, negative = inhibition” value of the first is higher: -1.02% for the first, -4.76% for the second.

First: COC(=O)c1ccc(S(=O)(=O)N(C2CCCCC2)C2CCCCC2)n1C
Second: COc1ccc(NS(=O)(=O)c2ccc3c(c2)CCO3)cc1
The “activity, negative = inhibition” value of the first is higher: -5.96% for the first, -11.6% for the second.

Going from `CCN(CC)CCN1C(=O)C(=O)/C(=C(/O)c2ccc3c(c2)CC(C)O3)C1c1ccc(OC)cc1` (stereo unspecified) to `CC(=O)Nc1ccc(S(=O)(=O)Nc2cc(-c3ccccc3)nn2C)cc1`, the “activity, negative = inhibition” value rises from -3.3% to 0.969%.

Compared with `CCOC(=O)N1CCC(NC(=O)CCCC(=O)O)CC1`, `Nc1cc(=O)[nH]c(SCC(=O)Nc2cc(Cl)ccc2Cl)n1` is lower in “activity, negative = inhibition” value: 6.93% for the first, -10% for the second.

First: C/C(Cc1nnn(-c2cc(C)on2)n1)=N\O
Second: Cc1ccn(C)c(=N)c1
The “activity, negative = inhibition” value of the first is higher: -0.472% for the first, -1.05% for the second.

First: CN(C)C(=O)Nc1ccccc1
Second: O=C(O)c1cnc2[nH]c3ccccc3n2c1=O
The “activity, negative = inhibition” value of the first is higher: -3.42% for the first, -12% for the second.

Going from `Cc1cccc(CC(=O)c2c[nH]c3ccccc23)c1` to `O=C(/C=C/c1ccc(O)c(O)c1)c1ccccc1O`, the “activity, negative = inhibition” value falls from -8.61% to -28.7%.

With `NCCc1ccc(O)c(O)c1` the “activity, negative = inhibition” value was -10.7%.

With `O=C(NN1C(=O)CSC1=S)C(=O)NN1C(=O)CSC1=S` the Potency was 8.91 µM (active).
`O=S(=O)(c1ccc2nc(-c3ccco3)c(-c3ccco3)nc2c1)N1CCOCC1` was tested, and the Potency was 5.46 µM (active).
With `O=c1c(-c2cc(O)c(O)c(O)c2)coc2cc(O)c(O)c(O)c12` the Potency was 0.447 µM (active).
`COc1ccc(NC(=O)CSc2ccc(-c3ccccn3)nn2)cc1OC` was tested, and the Potency was 4.47 µM (active).
For `O=C(CSc1ccc(-c2ccccn2)nn1)NCc1ccccc1`, the Potency was 5.62 µM (active).
For `CCOc1ccc(NC(=O)CSc2ccc(-c3ccccn3)nn2)cc1`, the Potency was 5.01 µM (active).
For `Nc1c(C(=O)NCC2CCCO2)sc2nc3c(c(-c4ccco4)c12)CC/C3=C\c1ccco1` (stereo unspecified), the Potency was 12.6 µM (active).
With `O=C(O)C[C@@H]1C(=O)O[C@@H]2C(COC(=O)c3cc(O)c(O)c(O)c3)O[C@@H](OC(=O)c3cc(O)c(O)c(O)c3)[C@@H](OC(=O)c3cc(O)c(O)c4c3[C@H]1[C@H](O)C(=O)O4)[C@H]2OC(=O)c1cc(O)c(O)c(O)c1` (stereo partly specified) the Potency was 0.0316 µM (active).
In the case of `CC(Cc1c[nH]c2ccccc12)C(=O)O` (stereo unspecified), the Potency is reported as 12.2 µM (active).
`Cc1cc(=O)cc2oc3cc(N)c(-c4c(C)cc(O)cc4O)c(C)c3nc1-2` was tested, and the Potency was 8.88 µM (active).
For `COc1ccc(OC)c(-c2c3cc(O)c(=O)cc-3oc3cc(O)c(O)cc23)c1`, the Potency was 2.24 µM (active).
In the case of `NCC(=O)Nc1ccc(Cl)cc1C(=O)c1ccc[nH]1`, the Potency is reported as 3.55 µM (active).
With `N[C@H](Cc1ccc(O)c(O)c1)C(=O)O` the Potency was 8.91 µM (active).
With `NC(Cc1ccc(O)c(O)c1)C(=O)O` (stereo unspecified) the Potency was 1.12 µM (active).
